# Measurements taken from paper PMC4336329 (PLoS ONE, 2015).
# The whole screen tested about 310,000 compounds, of which about 14,000 (4.5%) showed an effect of 50% or more. The effect is printed as a negative number. This excerpt belongs to a sample that is enriched for strong results.
# Target: human ether-à-go-go-related gene (hERG) potassium channel (human, UniProt Q12809)
# Assay: primary screen, population patch clamp on CHO cells stably expressing hERG; higher = less effect of the substance
# 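Note: peak tail current of the secondary pulse compared with the same well before compound.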
# Chain of human ether-à-go-go-related gene (hERG) potassium channel (Q12809 whole entry, looked up): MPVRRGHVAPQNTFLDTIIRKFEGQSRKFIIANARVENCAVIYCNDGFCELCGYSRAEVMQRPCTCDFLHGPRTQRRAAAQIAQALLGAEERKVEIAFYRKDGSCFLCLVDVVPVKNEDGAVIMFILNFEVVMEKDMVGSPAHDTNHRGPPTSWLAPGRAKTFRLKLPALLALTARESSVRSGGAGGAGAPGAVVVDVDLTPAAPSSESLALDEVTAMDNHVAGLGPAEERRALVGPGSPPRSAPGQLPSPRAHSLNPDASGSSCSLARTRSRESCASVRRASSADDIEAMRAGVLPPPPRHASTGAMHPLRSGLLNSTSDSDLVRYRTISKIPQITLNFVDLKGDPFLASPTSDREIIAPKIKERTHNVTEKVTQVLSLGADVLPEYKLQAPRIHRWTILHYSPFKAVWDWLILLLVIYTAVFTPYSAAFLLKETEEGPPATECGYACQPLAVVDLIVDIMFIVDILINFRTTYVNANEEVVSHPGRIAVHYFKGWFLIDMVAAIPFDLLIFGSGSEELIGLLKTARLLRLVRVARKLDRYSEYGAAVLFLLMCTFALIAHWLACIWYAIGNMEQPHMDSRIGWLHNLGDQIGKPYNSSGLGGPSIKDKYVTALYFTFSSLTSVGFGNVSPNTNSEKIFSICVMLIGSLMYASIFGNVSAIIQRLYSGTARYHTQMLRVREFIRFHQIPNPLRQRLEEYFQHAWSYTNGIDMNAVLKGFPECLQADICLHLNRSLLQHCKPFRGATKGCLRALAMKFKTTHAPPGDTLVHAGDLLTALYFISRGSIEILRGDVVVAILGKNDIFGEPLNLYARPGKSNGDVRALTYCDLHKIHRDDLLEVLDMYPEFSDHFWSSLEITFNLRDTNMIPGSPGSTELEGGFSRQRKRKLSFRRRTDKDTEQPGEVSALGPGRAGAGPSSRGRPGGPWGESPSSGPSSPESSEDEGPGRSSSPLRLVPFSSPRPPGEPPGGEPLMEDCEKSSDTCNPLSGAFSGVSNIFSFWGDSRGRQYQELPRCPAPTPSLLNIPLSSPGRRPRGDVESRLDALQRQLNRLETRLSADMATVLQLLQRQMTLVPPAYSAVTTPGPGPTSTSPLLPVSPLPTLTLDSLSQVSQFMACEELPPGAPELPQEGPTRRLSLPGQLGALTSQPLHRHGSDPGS
row,Structure (SMILES),"hERG current change (%, negative = inhibition) at 10uM"
1,Cc1ccc(C)c(S(=O)(=O)Nc2ccc(C(N)=O)cc2)c1,14.9%
2,Cc1c(C)c2cc(Cl)c(O)c(CN3CCCC(C)C3)c2oc1=O (stereo not shown),8.5%
3,COc1cc(OC)nc(NC(=O)CSc2nc3ccccc3[nH]2)n1,-1.61%
4,COC(=O)CCNCCSc1nnc(-c2ccco2)n1Cc1ccccc1.O=C(O)C(=O)O,-64.5%
5,O=C(Nc1ccccc1)c1cccc(S(=O)(=O)N2CCCCC2)c1,0.607%
6,CC(C)(C)OC(=O)N1CCC(c2c(C(=O)NCC3CCN(C4CCCC4)C3)cnn2-c2ccccc2)CC1 (stereo not shown),-35.8%
7,COCCCNCCCOc1ccc(Cl)cc1Br,-39.2%
8,Cc1cc(C)c2nc(C)cc(Nc3ccc(C(=O)N4CCOCC4)cc3)c2c1,-43.8%
9,Cc1cccc2cc(CN(CC3CCCO3)C(=S)Nc3ccccc3)c(=O)[nH]c12 (stereo not shown),2.39%
10,COc1ccc(-c2cc(C(=O)N3CCN(Cc4ccc5c(c4)OCO5)CC3)on2)cc1OC,2.8%
11,CS(=O)(=O)N(CC(O)CON=C1c2ccccc2-c2ccccc21)c1ccc(F)cc1 (stereo not shown),8.83%
12,O=C(O)c1cc(S(=O)(=O)NC2CCCc3ccccc32)ccc1O (stereo not shown),13.5%
13,COc1ccc(S(=O)(=O)N(CCC#N)Cc2ccco2)cc1OC,17.8%
14,Fc1ccccc1C1c2[nH]c3ccccc3c2CCN1Cc1ccoc1 (stereo not shown),-51.7%
15,Cc1cc(NC(=O)CCC(=O)N(CC(=O)NC2CCCC2)c2cccc(F)c2)no1,-3.17%
16,CC(=O)Nc1ccc(S(=O)(=O)NCc2ccc3[nH]c(C)cc3c2)cc1,21%
17,COc1cc2c(c(O)c1OC)-c1c(cc(OC)c(OC)c1OC)C[C@@H](C)[C@@H](C)C2,-78.6%
18,COC(=O)c1ccc2c(=O)n(CCN3CCOCC3)c(SCC(=O)NCc3ccccc3)nc2c1,-46.1%
19,Cc1ccc(CNC(=O)C23CN(Cc4ccccc4)CC2C(c2ccc([N+](=O)[O-])cc2)=NO3)cc1 (stereo not shown),-43.7%
20,O=C(Nc1cccc(F)c1)C1CCN(C(=O)c2ccccc2Cl)CC1,-8.66%
21,Cl.Fc1ccccc1CNCCC(Cc1ccccc1)c1ccc2c(c1)OCO2 (stereo not shown),-50.6%
22,CC1(C)C(=O)N(c2ccccc2)C(=O)c2ccccc21,9.68%

row,Structure (SMILES),"hERG current change (%, negative = inhibition) at 10uM"
1,COc1cc(-c2cc(C(=O)Nc3nc4ccccc4s3)c3ccccc3n2)cc(OC)c1OC,35.9%
2,O=[N+]([O-])c1ccc(N2CCNCC2)cc1NCc1ccco1,-28.2%
3,O=C(NCc1ccccc1)C(=O)Nc1cccc(C(=O)O)c1,4.16%
4,COc1ccc(CC2(CO)CCN(Cc3cnn(-c4ccc(F)cc4)c3)CC2)cc1,-76.4%
5,Cc1cc(C(=O)NNC(=O)c2ccc(C)s2)c(C)o1,3.91%
6,Cc1ccc(OCC(=O)Nc2cnn(CCCC(=O)O)c2)c([N+](=O)[O-])c1,3.59%
7,Cc1sc2nc3ccc(NCc4ccco4)nn3c(=O)c2c1C,-21.7%
8,COc1ccc(C(O)P(=O)(OC2CCCCC2)c2ccc(N(C)C)cc2)cc1OC (stereo not shown),-7.44%
9,COc1cc2c(C(=O)N3CCN(C)CC3)c(C)n(C)c2cc1Br,-9.17%
10,Cc1ccc(CNC(=O)CCC2CCCN(Cc3cccc4ncccc34)C2)o1 (stereo not shown),-22.4%
11,CS(=O)(=O)Nc1cccc(C2=NN(S(=O)(=O)c3ccccc3)C(c3ccco3)C2)c1 (stereo not shown),-29.9%
12,Cc1ccc2c(c1)C(c1ccccc1)N(C(=O)c1cccc([N+](=O)[O-])c1)CC(=O)N2 (stereo not shown),-55.6%
13,O=C(NC1CC(=O)N(c2ccccc2)C1)N1CCN(C(=O)c2ccco2)CC1 (stereo not shown),-5.77%
14,Cn1cccc1Cc1nnc(SCC(=O)Nc2ccc(F)cc2F)n1-c1ccc(F)cc1,-40.9%
15,Br.O=C(CSc1nc2ccccc2c(=O)n1-c1ccccc1)c1cccc([N+](=O)[O-])c1,-7.38%
16,CC1(C)[C@H]2CC=C(CN3CCC(N4CCC(C(=O)N5CCCC5)CC4)CC3)[C@@H]1C2,-25.1%
17,Cc1cc(C)cc(NC(=O)CSc2nc3c(c(=O)n2C)SC(C)C3)c1 (stereo not shown),3.64%
18,CCNC(=O)NC(=O)C(C)N1C(=O)NC(c2ccccc2)(c2ccccc2)C1=O (stereo not shown),-43.6%
19,O=C(O)C(=O)O.O=[N+]([O-])c1ccc(OCCCCN2CCc3ccccc3C2)cc1,-76.3%
20,O=C1C2CC=CCC2C(=O)N1CNc1ccccc1 (stereo not shown),14.7%
21,CN(C)S(=O)(=O)N1CCN(c2ccc([N+](=O)[O-])cc2)CC1,-76.7%
22,CSc1ccc(CN(C)C(C)C(=O)NCc2ccccc2)cc1 (stereo not shown),-32.8%

row,Structure (SMILES),"hERG current change (%, negative = inhibition) at 10uM"
1,O=C(c1cnsn1)N1CCC(CO)(Cc2cccc(F)c2)CC1,10.8%
2,Cc1ccc(NC(=O)COC(=O)CCc2ccc(S(=O)(=O)N3CCOCC3)cc2)cc1F,-11%
3,O=C(c1ccc(Br)s1)N1CCCC1,-5.86%
4,COc1ccc(N2CC(C(=O)N3CCC4(CC3)CC(=O)c3ccccc3O4)CC2=O)cc1 (stereo not shown),-78.1%
5,CC(=O)N1CCC(C(=O)NC2CC(C)(C)Cc3c2cnn3-c2ccc(F)cc2)CC1 (stereo not shown),-25.3%
6,CCCCCCCNC(=O)C1(CC2CC(c3ccc(Cl)cc3)=NO2)CCN(C(=O)CCCCCBr)CC1 (stereo not shown),-79%
7,O=C1c2ccccc2C(=O)N1CCc1nn[nH]n1,17%
8,COc1ccc(CNc2ncc(-c3ccc(F)cc3)n2C)cc1OC.O=C(O)C(=O)O,-65.2%
9,O=C(NC1CCN(Cc2cccc([N+](=O)[O-])c2)CC1)c1ccccc1,-53.7%
10,CCOC(=O)C1CCN(C(=O)Cn2cnc3sc(C)c(S(=O)(=O)N4CCC(C)CC4)c3c2=O)CC1,-67.9%
11,O=C(COc1ccc2c(c1)CCC2)N1CCN(c2ccc(F)cc2)CC1,-2.53%
12,CN(Cc1ccccc1)C1CCN(Cc2ccccc2[N+](=O)[O-])CC1.O=C(O)C(=O)O,-59.6%
13,COC(=O)C1=C(c2ccc(OC(F)(F)F)cc2)C[C@@H]2CC[C@H]1N2C(=O)N1CCCC1,-47.9%
14,O=C1N(Cc2cccnc2)C[C@@H]2C[C@@H](c3ccc4nonc4c3)N3CCC[C@@]123,-59.1%
15,Cc1cccc(NC(=O)COc2ccccc2C)n1,7.83%
16,COc1cccc2cc(C(=O)NCc3ccc(Cl)cc3)c(=O)oc12,14.4%
17,COc1cc(C(=O)NC(C)c2ccc(-n3ccnc3)cc2)cc(OC)c1C (stereo not shown),-72.9%
18,CCN(C(=O)COC(=O)Cc1c[nH]c2ccccc12)c1c(N)n(Cc2ccccc2)c(=O)[nH]c1=O,16.3%
19,CSc1ccccc1NC(=O)CN1CCCCC1,8.96%
20,COC(=O)c1ccc2c(c1)C(=O)/C(=C/c1ccc(O)cc1)O2,18.2%
21,Cn1c(=O)c2c(nc(SCc3ccc(F)cc3)n2C)n(C)c1=O,1.9%
22,OCC1(CCc2ccccc2)CCN(Cc2cccn2-c2cccnc2)CC1,-49.4%

row,Structure (SMILES),"hERG current change (%, negative = inhibition) at 10uM"
1,CC1CCC(C(C)C)C(OC(=O)Cn2c(-c3ccc(Cl)cc3)[n+](C)c3ccccc32)C1.[Cl-] (stereo not shown),-82.9%
2,Cc1ccc(NC(=O)Nc2sc(=S)n(C)c2C)cc1,15.4%
3,CCC(Oc1ccccc1)C(=O)N1CCC(C(N)=O)CC1 (stereo not shown),15.8%
4,Fc1ccc(CNC(=S)Nc2ccc(OC(F)F)cc2)cc1,-20.6%
5,COc1ccc(OCC(=O)N2CCc3c([nH]c4ccccc34)C2c2ccccn2)cc1 (stereo not shown),21.4%
6,O=C(CSc1nc2ccccc2c(=O)n1CCC(=O)N1CCN(c2ccccc2)CC1)NCC1CCCO1 (stereo not shown),-45.6%
7,O=C(NCc1ccccc1)C12CN(Cc3ccccc3)CC1C(c1cccc([N+](=O)[O-])c1)=NO2 (stereo not shown),-14.6%
8,CCCCN(Cc1ccco1)C(=O)Cn1ncc2c(=O)oc3ccc(C)cc3c21,13.2%
9,O=C(CN1C(=O)S/C(=C\c2ccc(Cl)cc2)C1=O)NCCCn1ccnc1,-68.2%
10,N#CCCn1ncn(-c2ccccc2)c1=S,1.22%
11,CCCc1cnc(N2CCN(C(=O)c3c(-c4ccccc4)noc3C)CC2)nc1,-24.5%
12,COc1ccccc1NS(=O)(=O)c1ccc2oc(SC)nc2c1,2.84%
13,CC(NC(=O)C1CCC1)c1ccc2c(c1)OCO2 (stereo not shown),-5.51%
14,O=C(Oc1cc2oc(=O)cc(-c3ccccc3)c2cc1Cl)C1CCCCC1,4.05%
15,CCCCN(C1CCS(=O)(=O)C1)S(=O)(=O)c1cccs1 (stereo not shown),-7.11%
16,Cc1nn2c(C(F)(F)F)cc(-c3ccc(Cl)cc3)nc2c1C(=O)N1CCOCC1,-13.6%
17,c1ccc(Oc2cccc(OCCCCN3CCCC3)c2)cc1,-78.3%
18,Nc1c(C(=O)NC2CCCCC2)nsc1C(=O)OCC(=O)NC1CCCCC1,12.5%
19,COC(=O)Cn1c(=NC(=O)c2nc3ccccc3s2)sc2cc(S(N)(=O)=O)ccc21,6.74%
